Screens: PubChem, National Center for Advancing Translational Sciences (NCATS)
ATXN2 expr inh: ATXN2 expression inhibition; HEK-293 ATXN2-luciferase reporter, luminescence, 24 h; Potency, µM (titrated, usually from 57 µM), hits mostly inhibitors; 360,000 compounds, 0.72% hits; AID 1745845; further: nearly all actives have a fitted effect of over 55% in size
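qHTS (up to 57 uM final) was run with 24 h compound exposure of reporter cells at 37 °C. Each well was multiplexed: SteadyGlo luminescence measured ATXN2-luciferase expression after a fluorogenic Gly-Phe-AFC viability readout (25 uM final).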
ATXN viability: viability counter-screen for ATXN expression inhibitors; S2 cells (HEK-293 line with an ATXN2-luciferase reporter) viability, CellTiter-Fluor protease fluorescence, 24 h; Potency, µM (top dose mostly 56.7 µM), most hits filed as cytotoxic; 400,000 compounds, 0.49% hits; AID 651635; further: nearly all actives have a fitted effect of over 40% in size
TGFb SMAD3 inh: inhibitors of TGF-b signaling; HepG2 CAGA-GFP TGF-b/SMAD3 reporter, GFP fluorescence, 18 h; TGF-beta stimulated, 500 pg/mL final; Potency, µM (highest dose often 46.1 µM), usual class: inhibitors; 410,000 compounds, 1.2% hits; further: nearly all actives have a fitted effect of over 65% in size
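Per well, imaged GFP fluorescence of HEPG2 CAGA-GFP cells gives the signal; cells get compound, then TGF-beta (500 pg/mL final), 18 h at 37 degrees C; %Activity versus -TGF-beta and +DMSO controls.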
KB-V1 cytotox: kills drug-selected multidrug resistant KB-V1 cells; Potency, µM (top dose mostly 46.1 µM), usual class: cytotoxic; AID 1347076; KB-V1 MDR cells viability, CellTiter-Glo, 72 h; 400,000 compounds, 3.4% hits; further: nearly all actives have a fitted effect of over 60% in size
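KB-V1 cells (P-gp-expressing MDR subline of KB-3-1) in phenol-red-free DMEM with 10% FBS were exposed to library compounds over a concentration series for 72 h at 37 degrees C. Viability read by CellTiter-Glo luminescence; concentration-effect curves fitted after normalization.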
KB-3-1 cytotox: KB-3-1 parental cell cytotoxicity; KB-3-1 viability, CellTiter-Glo ATP luminescence, 72 h; Potency, µM (highest dose often 46.1 µM), actives largely listed as cytotoxic; 400,000 compounds, 1.4% hits; further: nearly all actives have a fitted effect of over 60% in size
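KB-3-1 cells, DMEM (no phenol red) + 10% FBS; compound by pin transfer, 72 h, 37 °C. Readout: CellTiter-Glo luminescence after 10 min. Data normalized, curve-fitted.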
HepG2 tox: counter-screen for TGF-b inhibitors: cytotoxicity in HepG2 cells; AID 588856; Potency, µM (titrated, usually from 46.1 µM), most hits filed as cytotoxic; 410,000 compounds, 0.76% hits; HepG2 CAGA-GFP viability, ATP luminescence, 18 h
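HepG2 CAGA-GFP cells (1000/well, DMEM with 1% FBS) received compound, then TGF-beta at 500 pg/mL final, and were incubated 18 hours at 37 degrees C. Viability was read by CellTiter-Glo luminescence. Media-only wells were set as complete cell-killing and DMSO as no toxicity.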
A number is an active result; ! = a repeat was not active. An excerpt weighted towards active compounds, which were near 5.9% of everything screened. The call rests on the fitted dose curve; in most records, active means well fitted curve in the direction sought with a large enough effect; inconclusive means small, poorly fitted or top-dose-only effect, or another doubt; inactive means no such curve, though single readings can be large; an effect the other way counts as inactive or inconclusive.

COc1ccc2c(c1)CCc1c(C(=O)N3CCCCCC3)noc1-2 was read as ATXN2 expr inh inactive, ATXN viability inactive, TGFb SMAD3 inh inactive, KB-V1 cytotox 15µM, KB-3-1 cytotox inactive and HepG2 tox inactive.
CC(C)c1ccc(Nc2ncc3c(n2)CCN(C(=O)Nc2ccc(F)c(Cl)c2)C3)cc1 was read as ATXN2 expr inh inactive, ATXN viability inactive, TGFb SMAD3 inh inconclusive, KB-V1 cytotox 18µM, KB-3-1 cytotox inconclusive and HepG2 tox inactive.
COc1cccc(C(=O)N2CCCC(c3nc(SCCN4CCOCC4)ncc3C)C2)c1 (centres undefined) was read as ATXN viability inactive.
O=C(OCc1ccc(Br)cc1)c1ccncc1 was read as ATXN viability inactive, TGFb SMAD3 inh inactive, KB-V1 cytotox inactive, KB-3-1 cytotox inactive and HepG2 tox inactive.
Cc1cc(C)cc(OCC(=O)N(Cc2cccs2)C2CCS(=O)(=O)C2)c1 (centres undefined) was read as ATXN2 expr inh inactive, ATXN viability inactive, TGFb SMAD3 inh inactive, KB-V1 cytotox 8.2µM, KB-3-1 cytotox inactive and HepG2 tox inactive.
`CC1=CC(C)(C)Nc2ccc(C)cc21` gave ATXN2 expr inh inactive, ATXN viability inactive, TGFb SMAD3 inh inactive, KB-V1 cytotox inactive, KB-3-1 cytotox inactive and HepG2 tox inactive.
O=C(Cc1ccccc1)Nc1ncnc2c1C(c1ccccc1)c1c(ccc3ccccc13)O2 (centres undefined) was read as ATXN2 expr inh inactive, ATXN viability inactive, TGFb SMAD3 inh inconclusive, KB-V1 cytotox 18µM, KB-3-1 cytotox inconclusive and HepG2 tox inactive.
`Cc1cc(C)cc(-n2ccnc2SCC(=O)Nc2nnc(C)s2)c1` gave ATXN2 expr inh inactive, ATXN viability inactive, TGFb SMAD3 inh inactive, KB-V1 cytotox inconclusive, KB-3-1 cytotox inconclusive and HepG2 tox inactive.
For CC(C)(C)OC(=O)NCCc1nc(NC(=O)OCc2ccccc2)sc1C(=O)O the results were KB-V1 cytotox inactive and KB-3-1 cytotox inactive.
Cc1ccccc1C(=O)N1CCN(c2ccc(NC(=O)c3ccco3)cc2Cl)CC1 was read as ATXN2 expr inh 31.6µM, ATXN viability inconclusive, TGFb SMAD3 inh inconclusive, KB-V1 cytotox inconclusive, KB-3-1 cytotox inactive and HepG2 tox inactive.
`CC(C)N1CCC1(C)C(=O)Nc1nccc2cccnc12` (centres undefined) gave ATXN2 expr inh inactive, ATXN viability inconclusive, TGFb SMAD3 inh inactive, KB-V1 cytotox inactive, KB-3-1 cytotox inactive and HepG2 tox inactive.
Screening COc1ccc(-n2c(CNC(=O)c3cccc4ccccc34)nnc2SC)cc1 returned ATXN viability inactive.
`CC(=O)Nc1ccc(OCC(O)CN2CCN(c3ccc(Cl)cc3)CC2)cc1` (centres undefined) gave ATXN2 expr inh inactive, ATXN viability inactive, TGFb SMAD3 inh inactive, KB-V1 cytotox inactive, KB-3-1 cytotox inactive and HepG2 tox inactive.
COC(=O)C1C(c2ccccc2)C(C(=O)OCc2ccco2)C1c1ccccc1 (centres undefined) was read as ATXN2 expr inh inactive, ATXN viability inactive, TGFb SMAD3 inh inconclusive, KB-V1 cytotox 13µM, KB-3-1 cytotox inconclusive and HepG2 tox inactive.
For COc1cccc(NC(=O)c2nc(S(C)(=O)=O)ncc2Cl)c1 the results were ATXN2 expr inh inconclusive, ATXN viability inconclusive, TGFb SMAD3 inh 15.8µM, KB-V1 cytotox inactive, KB-3-1 cytotox inactive and HepG2 tox inactive.
`CCOC(=O)CN(Cc1cc(OC)cc(N(C)C)c1OC)C(=O)C1CC(CO[Si](C)(C)C(C)(C)C)=CN1C(=O)OC(C)(C)C` (centres undefined) gave TGFb SMAD3 inh inconclusive and HepG2 tox inactive.
CC(=O)c1cc2c(s1)-c1cc(F)ccc1OC2 was read as ATXN2 expr inh inconclusive, TGFb SMAD3 inh 7.08µM, KB-V1 cytotox inactive, KB-3-1 cytotox inactive and HepG2 tox inactive.
Screening CCOc1ccc(C(=O)NCCS(=O)(=O)N2CCN(c3ccccc3F)CC2)cc1OCC returned TGFb SMAD3 inh inactive and HepG2 tox inactive.
For COc1cc(CNc2ccc(N3CCCC3)cc2)cc(Cl)c1OC the results were ATXN2 expr inh inconclusive, ATXN viability inactive, TGFb SMAD3 inh inconclusive, KB-V1 cytotox inconclusive, KB-3-1 cytotox 12µM and HepG2 tox inactive.
`Nc1ncnc2c1ccn2[C@H]1CN(Cc2ccc(Cl)cc2)C[C@@H](CO)O1` gave ATXN2 expr inh inactive, ATXN viability inactive, TGFb SMAD3 inh inactive, KB-V1 cytotox inactive, KB-3-1 cytotox inactive and HepG2 tox inactive.
For O=C(C[n+]1ccncc1)c1ccc(Br)cc1 the results were TGFb SMAD3 inh inactive, KB-V1 cytotox inactive, KB-3-1 cytotox inactive and HepG2 tox inactive.
For O=C(Nc1cccc2ccccc12)/C(=C/c1ccc([N+](=O)[O-])cc1)NC(=O)c1ccccc1 the results were ATXN2 expr inh inactive, ATXN viability inactive, TGFb SMAD3 inh inactive, KB-V1 cytotox 4.6µM, KB-3-1 cytotox inactive and HepG2 tox inactive.
Screening COc1ccc2c(c1)C(c1ccccc1)NC(=O)C2 (centres undefined) returned ATXN2 expr inh inactive, ATXN viability inactive, TGFb SMAD3 inh inactive, KB-V1 cytotox inactive, KB-3-1 cytotox inactive and HepG2 tox 11µM.
CCCCCCc1cc2cc(C(=O)Nc3ccc(OC)cc3)c(=O)oc2cc1O was read as ATXN2 expr inh inactive, ATXN viability inactive, TGFb SMAD3 inh inactive, KB-V1 cytotox 8.2µM, KB-3-1 cytotox 8.2µM and HepG2 tox inactive.
Screening Cc1ccc(C(=O)NCC(=O)NCC(c2cccs2)N(C)C)cc1C (centres undefined) returned ATXN2 expr inh inactive, ATXN viability inactive, TGFb SMAD3 inh inactive, KB-V1 cytotox 15µM, KB-3-1 cytotox inactive and HepG2 tox inactive.
For Cc1cccc2c(N3CCCC3)nc(CNS(=O)(=O)c3ccccc3Cl)nc12 the results were ATXN viability inactive.
Cc1ccc(C)c(NC(=O)C(c2ccccc2)N2Cc3ccccc3C2=O)c1 (centres undefined) was read as TGFb SMAD3 inh inactive and HepG2 tox inactive.
Screening CCCCCCCn1c(=N)n(CC(O)c2ccco2)c2ccccc21 (centres undefined) returned ATXN2 expr inh inconclusive, ATXN viability inactive, TGFb SMAD3 inh inconclusive, KB-V1 cytotox inconclusive, KB-3-1 cytotox inactive and HepG2 tox 22.4µM.
`COc1ccc(-c2cn3c(C)c(C(=O)Nc4cccc(C)n4)sc3n2)cc1` gave ATXN2 expr inh inactive, ATXN viability inactive, TGFb SMAD3 inh inactive, KB-V1 cytotox 21µM, KB-3-1 cytotox inactive and HepG2 tox inactive.
CCN(CC)CCNC(=O)c1ccc2nc(CCc3ccccc3)oc2c1 was read as ATXN2 expr inh inactive, ATXN viability inactive, TGFb SMAD3 inh inactive, KB-V1 cytotox inactive, KB-3-1 cytotox inactive and HepG2 tox inactive.
